Assay [1] is described as follows: qHTS assay to identify small molecule agonists of the sonic hedgehog signaling (Shh) pathway (AID 1259368).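 Note: NIH/3T3-derived 3T3Gli1-Luc cells carrying a stable Gli1-driven firefly luciferase reporter; series mostly up to about 92 µM; nearly all actives have a fitted effect of over 15% in size.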 In a few lines: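 NIH/3T3-derived 3T3Gli1-Luc cells with stably integrated Gli1-driven firefly luciferase, 2,000 cells/well, compounds added after 4 hr. Incubated 24 hr at 37C, 5% CO2; luminescence read after 30 min with luciferase reagent at room temperature.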
(In general: qHTS replaces the single test concentration by a dilution series.)

The nature of assay [2]: qHTS assay to identify small molecule antagonists of the sonic hedgehog signaling (Shh) pathway (AID 1259369). Note: nearly all actives have a fitted effect of over 45% in size. Note: potency is the fitted concentration of half-maximal effect. In outline:
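NIH/3T3-derived Gli1-Luc reporter cells plated 4 h, dosed with compound, then stimulated with conditioned medium for 24 h at 37 C. Firefly luciferase luminescence read after 30 min with detection reagent at room temperature.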

The target of assay [3] is Estrogen receptor beta (Homo sapiens) (UniProt Q92731). Briefly: qHTS assay to identify small molecule agonists of the estrogen receptor beta (ER-beta) signaling pathway (AID 1259377; active = well fitted activation curve with a large enough effect in the signal ratio in the repeat runs, not every such curve was filed as active; the % refers to the signal ratio; note: potency is the fitted concentration of half-maximal effect). In outline: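 A UAS-controlled beta-lactamase reporter in ER-beta-UAS-bla HEK293T cells reports receptor activation. Compounds act for 16 hr at 37C in 2% charcoal-stripped serum, and a FRET substrate is read by fluorescence after 2 hours.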
Estrogen receptor beta (Homo sapiens), sequence (Q92731 whole entry, looked up): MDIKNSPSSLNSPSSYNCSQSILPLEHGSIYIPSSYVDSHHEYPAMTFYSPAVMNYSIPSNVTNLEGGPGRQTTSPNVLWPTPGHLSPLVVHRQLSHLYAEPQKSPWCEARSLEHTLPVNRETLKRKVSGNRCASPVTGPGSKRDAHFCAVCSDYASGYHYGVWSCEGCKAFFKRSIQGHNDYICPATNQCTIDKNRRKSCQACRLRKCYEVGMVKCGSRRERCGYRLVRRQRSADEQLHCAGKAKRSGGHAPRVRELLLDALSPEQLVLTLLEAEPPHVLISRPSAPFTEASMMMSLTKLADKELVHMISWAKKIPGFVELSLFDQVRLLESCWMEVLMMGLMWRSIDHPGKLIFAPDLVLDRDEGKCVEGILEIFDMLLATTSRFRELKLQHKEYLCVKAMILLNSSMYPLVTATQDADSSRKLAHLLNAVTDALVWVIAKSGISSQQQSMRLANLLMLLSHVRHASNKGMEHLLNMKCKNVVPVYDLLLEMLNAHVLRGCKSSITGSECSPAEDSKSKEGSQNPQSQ

The target is the same in assay [4]. Briefly: qHTS assay to identify small molecule antagonists of the estrogen receptor beta (ER-beta) signaling pathway (AID 1259378; active = well fitted inhibition curve with a large enough effect in the signal ratio in the repeat runs, not every such curve was filed as active; the % refers to the signal ratio; note: potency is the fitted concentration of half-maximal effect). In outline: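 ER-beta-UAS-bla HEK293T (GripTite) cells in 2% charcoal-stripped FBS medium were preincubated 6 hr at 37C, dosed with compound, then stimulated with 1 nM E2 (final) for 16 hr; beta-lactamase reporter read by B/G FRET fluorescence after 2 hr substrate loading.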

Assay [5] can be described thus: qHTS assay to identify small molecule agonists of the androgen receptor (AR) signaling pathway in the presence of an antagonist - cell viability counter screen (AID 1259379; active = well fitted curve in the direction sought with a large enough effect in the repeat runs; an effect the other way counts as inactive or inconclusive; note: nearly all actives have a fitted effect of over 25% in size; note: potency is the fitted concentration of half-maximal effect). In a few lines: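 MDA-kb2 cells (MMTV-luciferase, AR/GR), 3,000/well, 5 h attachment, then 3.0 µM nilutamide (final) and compounds at 15 concentrations. Viability by CellTiter-Fluor fluorescence after 16 h at 37 °C, 0% CO2, in the reporter wells.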

Assay [6] in a line: qHTS assay to identify small molecule agonists of the estrogen receptor beta (ER-beta) signaling pathway - cell viability counter screen (AID 1259380; active = well fitted curve in the direction sought with a large enough effect in the repeat runs; an effect the other way counts as inactive or inconclusive; note: nearly all actives have a fitted effect of over 30% in size). In a few lines: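 ER-beta-UAS-bla HEK293T cells in medium with 2% charcoal-stripped FBS, pre-incubated 6 hr, then treated 16 hr at 37C. Cytotoxicity read in the same wells by CellTiter-Glo luminescence after 30 min at room temperature.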

Assay [7] concerns the target Androgen receptor (Homo sapiens) (UniProt P10275). Briefly: qHTS assay to identify small molecule agonists of the androgen receptor (AR) signaling pathway in the presence of an antagonist (AID 1259381). Note: nearly all actives have a fitted effect of over 15% in size. In a few lines:
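MDA-kb2 cells carrying MMTV-luciferase (AR/GR responsive), 3,000 cells/well, co-treated with 3.0 uM nilutamide final. Compounds at 15 concentrations, 16 hr at 37C without CO2. Luciferase luminescence read after 30 min with ONE-Glo.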

Assay [8] in a line: qHTS assay to identify small molecule antagonists of the estrogen receptor beta (ER-beta) signaling pathway - cell viability counter screen (AID 1259382; active = well fitted curve in the direction sought with a large enough effect in the repeat runs; an effect the other way counts as inactive or inconclusive; note: series mostly up to about 92 µM; nearly all actives have a fitted effect of over 55% in size). In a few lines: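 ER-beta-UAS-bla HEK293T cells in 2% charcoal-stripped FBS medium, treated with compound plus 1 nM 17-beta-estradiol for 16 h at 37C. Viability read by CellTiter-Glo luminescence after 30 min at room temperature in the same wells.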

Assay [9] addresses Estrogen receptor (Homo sapiens) (UniProt P03372). Put plainly: qHTS assay to identify small molecule agonists of the estrogen receptor alpha (ER-alpha) signaling pathway in the presence of an antagonist (AID 1259383). For activation: top concentration of the series differs between compounds. Note: nearly all actives have a fitted effect of over 15% in size. Note: potency is the fitted concentration of half-maximal effect. In a few lines:
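VM7Luc4E2 cells express endogenous full-length ER-alpha with an ERE-luciferase reporter and were hormone-deprived for 5 days. Compounds at 15 concentrations were added with 10.0nM ICI-182,780 for 22hr at 37C. Luminescence was read with ONE-Glo.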

A short description of assay [10]: qHTS assay to identify small molecule agonists or antagonists of the thyroid stimulating hormone receptor (TSHR) signaling pathway - wild type cell line counter screen (AID 1259384). In outline:
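Wild-type HEK293 cells were plated 18 h at 37 C/5% CO2, pin-dosed with compound plus Ro20-1724 medium, held 30 min at room temperature, then given cAMP-d2 and anti-cAMP-cryptate; fluorescence was read after 1 h. Fifteen concentrations, triplicate.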

Where “and” joins values, the source holds several entries; their conditions need not be identical. Equal values may be shown once. Results filed as inconclusive are left out. More than one record can exist for a structure, and the calls need not agree. Calls of active or inactive are those of the source. Unless noted, calls come from the whole dose curve.

Drawing on PubChem BioAssay (Tox21), this text covers Potency and outcome for 24 compounds.

Estrogen receptor (Homo sapiens), sequence (P03372 whole entry, looked up): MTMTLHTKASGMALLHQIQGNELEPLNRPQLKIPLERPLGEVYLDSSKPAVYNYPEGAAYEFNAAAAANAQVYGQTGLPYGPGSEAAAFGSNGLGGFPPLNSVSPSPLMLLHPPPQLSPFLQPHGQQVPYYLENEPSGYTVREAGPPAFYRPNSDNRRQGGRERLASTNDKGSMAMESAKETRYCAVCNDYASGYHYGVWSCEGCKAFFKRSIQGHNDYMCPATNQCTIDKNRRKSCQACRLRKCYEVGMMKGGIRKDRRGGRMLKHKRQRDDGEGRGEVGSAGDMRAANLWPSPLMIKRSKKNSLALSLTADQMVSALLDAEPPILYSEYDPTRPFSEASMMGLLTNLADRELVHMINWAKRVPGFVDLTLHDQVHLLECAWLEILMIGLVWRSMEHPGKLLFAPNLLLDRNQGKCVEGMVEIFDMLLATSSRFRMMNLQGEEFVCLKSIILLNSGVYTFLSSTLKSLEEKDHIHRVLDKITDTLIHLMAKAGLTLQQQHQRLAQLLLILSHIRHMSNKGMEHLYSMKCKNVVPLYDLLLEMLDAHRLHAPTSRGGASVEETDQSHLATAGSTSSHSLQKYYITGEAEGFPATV
Androgen receptor (Homo sapiens), sequence (P10275 whole entry, looked up): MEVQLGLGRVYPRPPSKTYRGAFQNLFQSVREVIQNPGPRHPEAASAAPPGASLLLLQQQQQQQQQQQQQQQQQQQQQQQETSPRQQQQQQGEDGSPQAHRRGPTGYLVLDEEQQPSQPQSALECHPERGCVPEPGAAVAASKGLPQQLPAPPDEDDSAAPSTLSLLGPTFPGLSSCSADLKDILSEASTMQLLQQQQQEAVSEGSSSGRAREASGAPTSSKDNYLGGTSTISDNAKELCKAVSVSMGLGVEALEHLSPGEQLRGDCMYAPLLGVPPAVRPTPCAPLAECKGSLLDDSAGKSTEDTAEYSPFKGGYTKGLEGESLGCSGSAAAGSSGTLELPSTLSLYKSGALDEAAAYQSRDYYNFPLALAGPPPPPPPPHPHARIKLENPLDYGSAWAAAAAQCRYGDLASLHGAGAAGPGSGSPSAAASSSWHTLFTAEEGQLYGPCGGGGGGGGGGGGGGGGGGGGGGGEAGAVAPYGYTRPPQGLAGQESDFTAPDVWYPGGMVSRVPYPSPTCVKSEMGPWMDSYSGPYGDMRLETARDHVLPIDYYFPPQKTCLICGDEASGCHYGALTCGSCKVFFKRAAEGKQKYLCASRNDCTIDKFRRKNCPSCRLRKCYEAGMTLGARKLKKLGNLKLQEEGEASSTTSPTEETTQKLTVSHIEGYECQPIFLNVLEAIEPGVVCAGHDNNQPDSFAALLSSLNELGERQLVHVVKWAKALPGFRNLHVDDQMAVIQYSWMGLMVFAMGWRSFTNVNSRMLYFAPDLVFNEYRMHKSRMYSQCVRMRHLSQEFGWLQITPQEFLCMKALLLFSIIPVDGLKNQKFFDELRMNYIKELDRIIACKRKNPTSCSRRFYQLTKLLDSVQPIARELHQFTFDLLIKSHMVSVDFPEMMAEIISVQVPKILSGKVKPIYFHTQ

For `Nc1ccncc1`, the Potency result in [1], in assay [2], in assay [3], in [4], in assay [5] and in [6] was “inactive” each time. The Potency result in assay [7], in [8] and in assay [9] was “inactive” in each case. In assay [10], the call was inactive.
Take `Brc1ccc(Oc2cc(Br)c(Br)cc2Br)c(Br)c1`: the Potency entry in [1], in [2], in [3], in assay [4], in [5] and in [8] was “inactive” in each case. In assay [9], the Potency result was “inactive”.
Regarding `CNC(=O)N(C)c1nnc(C(C)(C)C)s1`, the Potency entry in assay [1], in assay [2], in assay [3], in assay [4], in assay [5] and in [6] was “inactive” each time. The Potency result in [8] and in assay [9] was “inactive” throughout. For the same compound, the call in assay [10] was inactive.
As to `COP(=S)(OC)Oc1cc(Cl)c(Cl)cc1Cl`, the Potency entry in assay [1], in assay [2], in [3], in [4], in assay [5] and in assay [7] was “inactive” throughout. The Potency result in [8] and in assay [9] was “inactive” in each case. Also, the result in assay [10] was inactive.
Regarding `CCCCC(CC)COC(=O)Cl` (stereo not given), the Potency result in assay [1], in assay [2], in assay [3], in assay [4], in assay [6] and in [8] was “inactive” each time. In addition, in assay [9], the Potency result is “inactive”. Moreover, in assay [10], the compound was called inactive.
`CCCCCCCCCCCOC(=O)c1ccccc1C(=O)OCCCCCCCCCCC`: the Potency result in assay [1], in assay [2], in assay [3], in assay [4], in assay [6] and in assay [8] was “inactive” each time. Besides, the Potency result in assay [9] was “inactive”. Further, the outcome in [10] was inactive.
As for `CC(C)(C)c1ccccc1O`, the Potency result in assay [1], in [2], in assay [3], in assay [4], in assay [5] and in assay [6] was “inactive” throughout. For the same compound, the Potency result in [8] is “inactive”.
In the case of `C=CCc1ccc(OC)cc1`, the Potency result in [1], in assay [2], in assay [3], in assay [4], in assay [6] and in [8] was “inactive” in each case. For the same compound, in [10], the compound was called inactive.
Turning to `Nn1cnnc1`, the Potency entry in assay [1], in [2], in assay [3], in [4], in assay [6] and in [8] was “inactive” each time. Moreover, the Potency entry in assay [9] is “inactive”. Further, the compound was called inactive in [10].
In the case of `O=c1oc2ccccc2c(O)c1C(CC(O)c1ccc(-c2ccc(Br)cc2)cc1)c1ccccc1` (stereo not given), the Potency result in assay [1], in assay [2], in assay [3], in assay [5], in assay [8] and in assay [9] was “inactive” each time. In addition, in assay [4], the Potency is 23 µM (active).
`CC(C)C(=O)OCC(C)(C)C(OC(=O)C(C)C)C(C)C` (stereo not given): the Potency result in assay [1], in [2], in [4], in [5] and in [8] was “inactive” each time. Also, the Potency result in [3] is “inactive and 27.3 µM (active)”; in assay [9], “inactive and 27.3 µM (active)”. Moreover, the compound was called inactive in [10].
`c1ccc(NNc2ccccc2)cc1`: the Potency entry in assay [1], in assay [2], in [3], in assay [4], in [5] and in assay [6] was “inactive” each time. In addition, the Potency result in assay [8] was “inactive”. In [10], the compound was called inactive.
As for `O=[N+]([O-])c1ccc(O)c([N+](=O)[O-])c1`, the Potency entry in assay [1], in assay [3], in [4], in assay [6], in assay [7] and in [8] was “inactive” throughout. In addition, the Potency entry in assay [9] is “inactive”. Also, the Potency in [2] is 30.8 µM (active) and 30.6 µM (active); in assay [5], 48.8 µM (active) and 48.6 µM (active). In addition, the outcome in assay [10] was inactive.
As for `CC(C)NC(C)C`, the Potency entry in assay [1], in assay [2], in assay [3], in assay [4], in assay [5] and in assay [8] was “inactive” each time. Also, in [9], the Potency result was “inactive”. Further, the compound was classed as inactive in assay [10].
On to `Nc1ccc(-c2ccc(N)c(N)c2)cc1N`, for which the Potency entry in assay [1], in [3], in assay [5] and in assay [8] was “inactive” each time. Also, the Potency is 13.6 µM (active) in assay [2] and 48.4 µM (active) in [4]. Also, in [10], the call was inactive.
In the case of `C=C(C)C(=O)OCC1CO1` (stereo not given), the Potency result in assay [1], in assay [2], in assay [3], in [4], in [5] and in [6] was “inactive” throughout. Also, the Potency entry in assay [8] and in assay [9] was “inactive” in each case. Also, the call in assay [10] was inactive.
Regarding `O=C(NC(=O)c1c(F)cccc1F)Nc1ccc(Cl)cc1`, the Potency result in assay [1], in [2], in assay [3], in [4], in assay [5] and in [6] was “inactive” in each case. The Potency entry in assay [8] and in [9] was “inactive” throughout. In addition, the outcome in assay [10] was inactive.
On to `Nc1c(Cl)cc([N+](=O)[O-])cc1Cl`, for which the Potency entry in assay [1], in [2], in [3], in [4], in assay [7] and in assay [9] was “inactive” in each case.
Turning to `O=[N+]([O-])c1c(Cl)c(Cl)c(Cl)c(Cl)c1Cl`, the Potency result in assay [1], in [2], in assay [3], in assay [4], in assay [7] and in [8] was “inactive” in each case. For the same compound, the Potency entry in assay [9] was “inactive”. In [5], the Potency is 60.8 µM (active) and 48.6 µM (active).
As for `Cc1cc(C)cc(C)c1`, the Potency result in assay [1], in assay [2], in assay [3], in assay [4] and in assay [8] was “inactive” throughout. In addition, in [10], the result was inactive.
As to `C=CCN(CC=C)C(=O)C(Cl)Cl`, the Potency entry in [1], in [2], in [3], in assay [4], in assay [5] and in assay [6] was “inactive” in each case. Besides, the Potency entry in assay [8] is “inactive”. For the same compound, the call in assay [10] was inactive.
For the compound `O=[N+]([O-])c1cccc2ccccc12`, the Potency result in [1], in [2], in assay [3], in assay [4], in [6] and in assay [8] was “inactive” each time. The Potency result in assay [9] is “inactive”. In addition, the result in assay [10] was inactive.
With `CCC(C)(c1ccc(O)cc1)c1ccc(O)cc1`, the Potency entry in [1], in assay [3], in [5], in assay [6] and in assay [8] was “inactive” each time. The Potency in assay [2] is 24.3 µM (active) and 61.1 µM (active); in [4], 0.243 µM (active); in [9], 9.68 µM (active) and 8.63 µM (active). Also, the compound was called inactive in assay [10].
As for `CN(C)C(=O)Nc1ccc(Cl)cc1`, the Potency result in assay [1], in assay [2], in [3], in [4] and in assay [8] was “inactive” each time. For the same compound, the call in assay [10] was inactive.
